Screening data as filed in PubChem.
D2 PAM-1: potentiates the human D2 dopamine receptor allosterically. P14416. DiscoveRx D2 beta-arrestin cells, luminescence, 90 min; 100% = 57 uM dopamine signal. potentiation, % (test concentration not listed). hit rate 0.23% among 360,000; in the data active = potentiation above about 50%
Target sequence (P14416 whole entry, looked up): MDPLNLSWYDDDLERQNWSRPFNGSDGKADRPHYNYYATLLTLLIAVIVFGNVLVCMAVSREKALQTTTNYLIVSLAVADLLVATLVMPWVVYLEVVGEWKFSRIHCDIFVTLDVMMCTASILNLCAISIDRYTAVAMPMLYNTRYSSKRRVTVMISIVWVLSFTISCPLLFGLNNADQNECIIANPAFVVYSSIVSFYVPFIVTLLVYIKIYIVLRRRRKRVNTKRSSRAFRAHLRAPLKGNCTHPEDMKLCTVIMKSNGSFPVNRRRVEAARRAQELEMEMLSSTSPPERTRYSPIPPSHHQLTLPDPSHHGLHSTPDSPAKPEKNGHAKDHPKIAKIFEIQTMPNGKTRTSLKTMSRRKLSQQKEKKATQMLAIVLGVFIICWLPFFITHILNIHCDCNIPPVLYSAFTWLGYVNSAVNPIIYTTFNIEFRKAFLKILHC
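PathHunter beta-arrestin assay in DiscoveRx D2 cells. Compounds were added with an EC20 of dopamine (50 nM final) for 90 min at 37 deg C. Luminescence was read 1 h after detection reagent, with 57 uM dopamine as the EC100 control.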
D2 PAM-2: positively modulates the human D2 dopamine receptor allosterically | hit rate 0.34% among 340,000 | HEK293 T-REx D2, calcium flux, EC20 dopamine potentiation | potentiation, % at 10 µM;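 active = potentiation over 3 SD above the plate norm, cut at about 30% in these data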
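Potentiation of an EC20 dopamine calcium response measured kinetically over 180 s, after a preceding 180 s compound-only read flagging agonists. Cells: inducible Hek293 Trex D2 line, 4000/well, cultured overnight at 30 C before dye loading.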
D2 ag-1: activates the human D2 dopamine receptor. P14416. DiscoveRx PathHunter D2 beta-arrestin, luminescence, 90 min; 100% = 57 uM dopamine signal. activation, % (no concentration beside the values). hit rate 0.084% among 360,000; in the data active = activation above about 40%
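DiscoveRx PathHunter D2 beta-arrestin cells (2,100/well) attached overnight, then compound-stimulated 90 min at 37 C in HBSS/10 mM HEPES/0.1% Tween-20 buffer; beta-galactosidase complementation read by luminescence after 1 h at ambient temperature. Dopamine 57 uM final (EC100) as control.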
D2 antag: D2 dopamine receptor (human) antagonism; P14416; HEK293 TREx D2 cells, calcium flux, dopamine EC80; inhibition, % at 10 µM; hit rate 2% among 340,000; AID 485344; in the data active = inhibition above about 30%; inactive = below that, where a call was filed
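Overnight-induced (tetracycline, 30 C) HEK293 T-REx cells carrying force-coupled D2 receive a no-wash calcium dye, then compound, then EC80 dopamine at 180 s; signals are read kinetically throughout.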
D2 ag-2: activates the human D2 dopamine receptor; HEK293 T-REx D2 cells, calcium flux agonist mode; AID 485358; activation, % at 2 µM; hit rate 0.53% among 340,000; P14416;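 active = activation over 3 SD above normal in the single-dose calcium agonist read, cut at about 30% in these data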
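Calcium-flux readout, 1 cycle/sec over 180 s following compound pin transfer, in inducible HEK293 Trex D2 cells (force-coupled); dopamine controls included. Positive calcium responses during this window marked compounds as potential agonists.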
Hits are given with their value; ! = repeats disagree. Hits are enriched below; roughly 2.4% of the tested compounds scored in any of these assays.

What do the screens show for `CC1Cc2cc(/C(O)=C3/C(=O)C(=O)N(CCCn4ccnc4)C3c3ccc(F)cc3)ccc2O1` (stereo not given)?
D2 PAM-1: inactive; D2 PAM-2: inactive; D2 ag-1: inactive; D2 antag: 44.2; D2 ag-2: inactive

How did COc1ccccc1CNS(=O)(=O)c1c(C(=O)N2CCCCC2)c(C)n(C)c1C do in these assays?
D2 PAM-1: inactive; D2 PAM-2: inactive; D2 ag-1: inactive; D2 antag: 30; D2 ag-2: inactive

What do the screens show for `Cc1ccc(CNC(=O)CCc2nnc3n(C)c(=O)c4sccc4n23)cc1`?
D2 PAM-2: inactive; D2 ag-2: inactive

What do the screens show for `Cc1cccc(NC(=O)CSc2nc3ccccc3nc2N2CCOCC2)c1C`?
D2 PAM-2: inactive; D2 ag-2: inactive

What do the screens show for `CN(CC(=O)Nc1cccc(F)c1)C(=O)c1cc([N+](=O)[O-])ccc1N1CCCCC1`?
D2 PAM-1: inactive; D2 PAM-2: inactive; D2 ag-1: inactive; D2 antag: 42; D2 ag-2: inactive

What do the screens show for `Nc1c(Cl)ncnc1NCCO`?
D2 PAM-1: inactive; D2 PAM-2: inactive; D2 ag-1: inactive; D2 antag: inactive; D2 ag-2: inactive

Results for Cc1ccc(-n2c(C)nc3c(cnn3-c3ccccc3C)c2=O)cc1F ?
D2 PAM-2: inactive; D2 ag-2: inactive

What do the screens show for `C=CCSc1nnc2c(n1)OC(c1cccnc1)Nc1ccccc1-2` (stereo not given)?
D2 PAM-1: 53; D2 PAM-2: inactive; D2 ag-1: inactive; D2 antag: inactive; D2 ag-2: inactive

What do the screens show for `Cc1ccc(CCN=c2c([N+](=O)[O-])nn(-c3ccccc3)n2O)cc1`?
D2 PAM-1: 67.3; D2 PAM-2: inactive; D2 ag-1: inconclusive; D2 antag: inactive; D2 ag-2: inactive

What do the screens show for `CCOC(=O)C1=C(CS(=O)(=O)c2ccc(C(C)(C)C)cc2)NC(=O)NC1c1cccc(OC)c1` (stereo not given)?
D2 PAM-2: inactive; D2 ag-2: inactive

What do the screens show for `CCN(CC)S(=O)(=O)c1ccc(Cl)c(C(=O)Nc2ccc(Cl)cc2[N+](=O)[O-])c1`?
D2 PAM-1: 63; D2 PAM-2: inactive; D2 ag-1: inactive; D2 antag: inactive; D2 ag-2: inactive

How did OC(COc1cccc2ccccc12)CN1CCN(c2ccccc2Cl)CC1 (stereo not given) do in these assays?
D2 PAM-1: inactive; D2 PAM-2: inactive; D2 ag-1: inactive; D2 antag: 39; D2 ag-2: inactive

What do the screens show for `Cc1ccc(-c2nnn(CC(=O)N(c3ccccc3)C(C(=O)NC3CCCC3)c3ccco3)n2)o1` (stereo not given)?
D2 PAM-1: inactive; D2 PAM-2: inactive; D2 ag-1: inactive; D2 antag: 33; D2 ag-2: inactive

How did COc1ccccc1CNC(=O)CSc1ccc(-c2sc(-c3ccccc3)nc2C)nn1 do in these assays?
D2 PAM-2: inactive; D2 ag-2: inactive

Results for CCOc1ccc2nc(N3CCN(C(=O)c4ccco4)CC3)sc2c1 ?
D2 PAM-2: inactive

How did Cc1noc(/C=C/N(C)C)c1S(=O)(=O)N1CCCC(C(=O)Nc2ccc(F)cc2F)C1 (stereo not given) do in these assays?
D2 PAM-1: inactive; D2 PAM-2: inactive; D2 ag-1: inactive; D2 antag: 54.1; D2 ag-2: inactive

How did CC(=O)COC(=O)C1CCN(S(=O)(=O)c2cc([N+](=O)[O-])ccc2Cl)CC1 do in these assays?
D2 PAM-1: inactive; D2 PAM-2: inactive; D2 ag-1: inactive; D2 antag: inactive; D2 ag-2: inactive

How did CCN1C(=O)CC(Sc2ccccc2C(=O)O)C1=O (stereo not given) do in these assays?
D2 PAM-1: inactive; D2 PAM-2: inactive; D2 ag-1: inactive; D2 antag: inactive; D2 ag-2: inactive

How did O=C(COc1ccc(Br)cc1)Nc1cccc2cccnc12 do in these assays?
D2 PAM-2: inactive; D2 ag-2: inactive

How did CCN(CC)c1ccc(NS(=O)(=O)c2ccc3c(c2)CCCN3C(C)=O)c(C)c1 do in these assays?
D2 PAM-2: inactive; D2 ag-2: inactive

Results for CC(C)=C(NC(=O)c1ccccc1)C(=O)NC(Cc1ccccc1)C(=O)O (stereo not given) ?
D2 PAM-1: inactive; D2 PAM-2: inactive; D2 ag-1: inactive; D2 antag: 39; D2 ag-2: inactive

What do the screens show for `Cc1ccc(-n2ncc(C(=O)NCCCN3CCc4ccccc4C3)c2C2CCN(C(=O)OC(C)(C)C)CC2)cc1C`?
D2 PAM-2: inactive; D2 ag-2: inactive

What do the screens show for `COc1ccccc1CNC(=O)C1CCN(S(=O)(=O)c2ccc(N3CCCC3=O)cc2)CC1`?
D2 PAM-1: inactive; D2 PAM-2: inactive; D2 ag-1: inactive; D2 antag: 36.8; D2 ag-2: inactive

Results for O=C1c2ccccc2-c2onc3ccc(NCCCn4ccnc4)c1c23 ?
D2 PAM-1: 67; D2 PAM-2: inactive; D2 ag-1: inactive; D2 antag: inactive; D2 ag-2: 49

How did COc1cccc(-c2nnc(SCC(=O)N(C(C)C)C(C)C)o2)c1 do in these assays?
D2 PAM-1: inactive; D2 PAM-2: 31; D2 ag-1: inactive; D2 antag: inactive; D2 ag-2: inactive

Results for COc1ccc(NC(=O)CSc2nc3c(c(=O)n2-c2ccc(F)cc2)SCC3)c(OC)c1 ?
D2 PAM-1: inactive; D2 PAM-2: inactive; D2 ag-1: inactive; D2 antag: 37.7; D2 ag-2: inactive

Results for O=C(NCc1cccs1)C1CCCN1C(=O)Nc1ccc(Cl)cc1 (stereo not given) ?
D2 PAM-2: inactive; D2 antag: 31.6; D2 ag-2: inactive

How did COCCn1nnnc1C(c1cc2cccc(C)c2[nH]c1=O)N1CCN(c2ccccc2F)CC1 (stereo not given) do in these assays?
D2 PAM-1: inactive; D2 PAM-2: inactive; D2 ag-1: inactive; D2 antag: 34; D2 ag-2: inactive

Results for C(#Cc1ccccc1)CN1CCCCC1 ?
D2 PAM-1: inactive; D2 PAM-2: inactive; D2 ag-1: inactive; D2 antag: inactive; D2 ag-2: inactive

Results for CC(C)c1ccc(S(=O)(=O)c2cnc(SCC(=O)Nc3ccc4c(c3)OCCO4)[nH]c2=O)cc1 ?
D2 PAM-2: inactive

How did COC(=O)C1=CO[C@@H](O[C@@H]2O[C@H](CO)[C@@H](O)[C@H](O)[C@H]2O)C2C(CO)=CCC12 (stereo not given in full) do in these assays?
D2 PAM-1: inactive; D2 ag-1: inactive

How did Cc1nc2ccccc2c(=O)n1/N=C/c1ccc(O)c(O)c1O do in these assays?
D2 PAM-1: inactive; D2 PAM-2: inactive; D2 ag-1: 48; D2 antag: inactive; D2 ag-2: inactive

Results for CCN1C(=O)c2ccccc2S(=O)(=O)c2ccc(C(=O)NCc3ccccc3)cc21 ?
D2 PAM-2: inactive; D2 ag-2: inactive

What do the screens show for `COc1ccccc1N1CCN(C(=O)c2cc3c(=O)n(Cc4cccs4)ccc3nc2C)CC1`?
D2 PAM-2: inactive; D2 ag-2: inactive

How did Cc1cccc(C)c1NC(=O)CSc1nccn1C do in these assays?
D2 PAM-2: inactive; D2 ag-2: inactive

How did CC(C)(C)N(NC(=O)c1ccccc1)C(=O)c1ccc(C(=O)N(NC(=O)c2ccccc2)C(C)(C)C)cc1 do in these assays?
D2 PAM-1: inactive; D2 PAM-2: inactive; D2 ag-1: inactive; D2 antag: 33.0; D2 ag-2: inactive
